Experimental data from PubChem BioAssay (EPA / NIEHS).
The source made the active and inactive calls. The calls were made as follows: active = hit-call score of the fitted dose curve at least 0.9, where 1 is the maximum; inactive = score below 0.9.

How the values were obtained:
[1] = read-out: Transforming growth factor beta 1 (TGFb1), TGFB1 (gene 7040); assay: BSK_KF3CT_TGFb1: BioMAP Diversity Plus: KF3CT Assay for Transforming growth factor beta 1 (TGFb1) Biomarker Activity (AID 2283072); details: primary human keratinocytes with fibroblasts; actives raise or lower the signal
Summary of the method: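 ELISA quantifies TGF-b1 at 24 h post-dose in a primary human skin co-culture of keratinocytes and fibroblasts, with gain or loss judged against DMSO. Parallel SRB total-protein staining flags overt cytotoxicity.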

[2] = read-out: C-C motif chemokine 2 (Homo sapiens) (UniProt P13500); assay: BSK_KF3CT_MCP1: BioMAP Diversity Plus: KF3CT Assay for Monocyte Chemoattractant Protein 1 (MCP1/CCL2) Biomarker Activity (AID 2283073); details: primary human keratinocytes with fibroblasts; actives raise or lower the signal
Summary of the method: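 Keratinocytes and foreskin fibroblasts were co-cultured, dosed with chemical, and sampled 24 h later. MCP-1 was quantified by ELISA, and the endpoint was analyzed with bidirectional fitting using DMSO as negative control.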

[3] = read-out: Matrix Metallopeptidase 9 (MMP9), MMP9 (gene 4318); assay: BSK_KF3CT_MMP9: BioMAP Diversity Plus: KF3CT Assay for Matrix Metallopeptidase 9 (MMP9) Biomarker Activity (AID 2283074); details: primary human keratinocytes with fibroblasts; actives raise or lower the signal
Summary of the method: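 MMP-9 quantified by ELISA after 24 h chemical treatment of primary human skin keratinocyte/fibroblast co-cultures; gain or loss fitted against DMSO, with parallel SRB staining (0.1% SRB, 560 nm) for overt cytotoxicity.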

[4] = read-out: urokinase plasminogen activator (uPA), PLAU (gene 5328); assay: BSK_KF3CT_uPA: BioMAP Diversity Plus: KF3CT Assay for urokinase plasminogen activator (uPA) Biomarker Activity (AID 2283075); details: primary human keratinocytes with fibroblasts; actives raise or lower the signal
Summary of the method: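 ELISA read-out of uPA 24 h after dosing human skin keratinocytes co-cultured with foreskin fibroblasts. Signal change fitted both ways relative to DMSO; sulforhodamine B on parallel cultures marks overt cytotoxicity.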

[5] = read-out: CD40, CD40 (gene 958); assay: BSK_LPS_CD40: BioMAP Diversity Plus: LPS Assay for CD40 Biomarker Activity (AID 2283076); details: primary human HUVEC with PBMC; actives raise or lower the signal
Summary of the method: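 CD40 signal, measured by ELISA, is fitted in both directions relative to DMSO vehicle. The system is an LPS-driven human vascular primary co-culture of endothelial cells and PBMC, sampled 24 h after compound addition.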

[6] = read-out: E-selectin (Homo sapiens) (UniProt P16581); assay: BSK_LPS_Eselectin: BioMAP Diversity Plus: LPS Assay for Eselectin Biomarker Activity (AID 2283077); details: primary human HUVEC with PBMC; actives raise or lower the signal
Summary of the method: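 Signal of E-selectin, detected by ELISA, served as the endpoint; cells were umbilical vein endothelium with PBMC, read 24 h after treatment. DMSO defined baseline, and both increases and decreases were fitted.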

[7] = read-out: Interleukin-8 (IL8), CXCL8 (gene 3576); assay: BSK_LPS_IL8: BioMAP Diversity Plus: LPS Assay for Interleukin-8 (IL8) Biomarker Activity (AID 2283078); details: primary human HUVEC with PBMC; actives raise or lower the signal
Summary of the method: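 Endothelial cells and PBMC from human donors are co-cultured, treated with chemicals and LPS, then assayed for IL-8 by ELISA after 24 h. Parallel SRB staining (0.1% SRB after 10% TCA fixation, 560 nm) flags cytotoxicity.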

[8] = BSK_LPS_SRB: Viability Assessment in the BioMAP Diversity Plus: LPS Assay (AID 2283079); details: primary human HUVEC with PBMC;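 also: total protein by sulforhodamine B absorbance as a cytotoxicity measure; measured one day after compound addition; fitted in both directions against DMSO so loss or gain of signal counts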
Summary of the method: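 Overt cytotoxicity was gauged by sulforhodamine B total-protein staining in a primary human vascular endothelial and mononuclear cell co-culture 24 h post-dosing. Activity was fitted in both directions relative to DMSO.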

[9] = read-out: Interleukin-1 alpha (IL1a), IL1A (gene 3552); assay: BSK_LPS_IL1a: BioMAP Diversity Plus: LPS Assay for Interleukin-1 alpha (IL1a) Biomarker Activity (AID 2283080); details: primary human HUVEC with PBMC; actives raise or lower the signal
Summary of the method: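 Measured: IL-1 alpha via ELISA at 24 h in LPS-activated human umbilical vein endothelium–PBMC co-culture. Baseline: DMSO, bidirectional fitting.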

[10] = read-out: Monocyte Chemoattractant Protein-1 (MCP1), CCL2 (gene 6347); assay: BSK_LPS_MCP1: BioMAP Diversity Plus: LPS Assay for Monocyte Chemoattractant Protein-1 (MCP1) Biomarker Activity (AID 2283081); details: primary human HUVEC with PBMC; actives raise or lower the signal
Summary of the method: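 LPS-stimulated HUVEC/PBMC co-culture; chemical, 24 h; MCP-1 by ELISA; bidirectional fit vs DMSO; cytotoxicity via SRB (0.1% stain, 10% TCA fix, 560 nm) in parallel wells.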

[11] = BSK_LPS_PGE2: BioMAP Diversity Plus: LPS Assay for Prostaglandin E2 (PGE2) Biomarker Activity (AID 2283082); details: primary human HUVEC with PBMC; actives raise or lower the signal
Summary of the method: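 PGE2 release measured by ELISA in an LPS-activated co-culture of human umbilical vein endothelial cells and peripheral blood mononuclear cells, read at 24 h post-dosing. DMSO served as baseline for bidirectional curve fitting.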

[12] = read-out: Tissue Factor, F3 (gene 2152); assay: BSK_LPS_TissueFactor: BioMAP Diversity Plus: LPS Assay for Tissue Factor Biomarker Activity (AID 2283084); details: primary human HUVEC with PBMC; actives raise or lower the signal
Summary of the method: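 In this co-culture system of umbilical vein endothelium with PBMC, stimulated with LPS, cell-surface CD142 is detected by ELISA at 24 h. Endpoint values derive from bidirectional fitting, DMSO serving as baseline.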

[13] = read-out: Tumor necrosis factor (Homo sapiens) (UniProt P01375); assay: BSK_LPS_TNFa: BioMAP Diversity Plus: LPS Assay for Tumour Necrosis Factor alpha (TNFa) Biomarker Activity (AID 2283085); details: primary human HUVEC with PBMC; actives raise or lower the signal
Summary of the method: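 TNFa was quantified by ELISA in LPS-activated co-cultures of human endothelial cells and PBMC, 24 h post-dosing. Both increases and decreases versus DMSO were fitted.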

[14] = read-out: CD38, CD38 (gene 952); assay: BSK_SAg_CD38: BioMAP Diversity Plus: SAg Assay for CD38 Biomarker Activity (AID 2283087); details: primary human HUVEC with PBMC; actives raise or lower the signal
Summary of the method: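 CD38 quantified by ELISA (fluorescence) in a superantigen-activated endothelial cell–PBMC co-culture at 24 h post-dose. Activity fitted in both directions relative to DMSO; parallel SRB and Alamar Blue cytotoxicity read-outs.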

[15] = read-out: CD40, CD40 (gene 958); assay: BSK_SAg_CD40: BioMAP Diversity Plus: SAg Assay for CD40 Biomarker Activity (AID 2283088); details: primary human HUVEC with PBMC; actives raise or lower the signal
Summary of the method: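 Fluorescence ELISA read-out of CD40 from umbilical vein endothelium plus peripheral blood mononuclear cells, sampled 24 h after dosing. Values come from bidirectional curve fitting with DMSO as baseline.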

[16] = read-out: CD69, CD69 (gene 969); assay: BSK_SAg_CD69: BioMAP Diversity Plus: SAg Assay for CD69 Biomarker Activity (AID 2283089); details: primary human HUVEC with PBMC; actives raise or lower the signal
Summary of the method: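 Values derive from bidirectional fitting relative to DMSO vehicle. Cells: umbilical vein endothelium plus peripheral blood mononuclear cells, treated 24 h before fluorescent ELISA for CD69.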

[17] = read-out: Monocyte Chemoattractant Protein-1 (MCP1), CCL2 (gene 6347); assay: BSK_SAg_MCP1: BioMAP Diversity Plus: SAg Assay for Monocyte Chemoattractant Protein-1 (MCP1) Biomarker Activity (AID 2283090); details: primary human HUVEC with PBMC; actives raise or lower the signal
Summary of the method: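 Values derive from bidirectional fitting of ELISA-measured MCP1 against DMSO controls. Readings were taken 24 h after dosing human vascular endothelial cells co-cultured with peripheral blood mononuclear cells under superantigen stimulation.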

[18] = read-out: E-selectin (Homo sapiens) (UniProt P16581); assay: BSK_SAg_Eselectin: BioMAP Diversity Plus: SAg Assay for Eselectin Biomarker Activity (AID 2283091); details: primary human HUVEC with PBMC; actives raise or lower the signal
Summary of the method: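 Primary human endothelial cells and peripheral blood mononuclear cells were co-cultured and exposed to chemical for 24 hours. E-selectin levels were then quantified by ELISA, with bidirectional curve fitting normalised to DMSO controls.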

[19] = read-out: Vascular cell adhesion molecule 1 (VCAM1), VCAM1 (gene 7412); assay: BSK_LPS_VCAM1: BioMAP Diversity Plus: LPS Assay for Vascular cell adhesion molecule 1 (VCAM1) Biomarker Activity (AID 2283086); details: primary human HUVEC with PBMC; actives raise or lower the signal
Summary of the method: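 VCAM-1 quantified by ELISA in an LPS-activated co-culture of human endothelial cells and peripheral blood mononuclear cells, read 24 h post-treatment. Fitted in both directions versus DMSO; parallel SRB staining flags overt cytotoxicity.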

Measured: outcome

Chain of E-selectin (Homo sapiens) (P16581 whole entry, looked up): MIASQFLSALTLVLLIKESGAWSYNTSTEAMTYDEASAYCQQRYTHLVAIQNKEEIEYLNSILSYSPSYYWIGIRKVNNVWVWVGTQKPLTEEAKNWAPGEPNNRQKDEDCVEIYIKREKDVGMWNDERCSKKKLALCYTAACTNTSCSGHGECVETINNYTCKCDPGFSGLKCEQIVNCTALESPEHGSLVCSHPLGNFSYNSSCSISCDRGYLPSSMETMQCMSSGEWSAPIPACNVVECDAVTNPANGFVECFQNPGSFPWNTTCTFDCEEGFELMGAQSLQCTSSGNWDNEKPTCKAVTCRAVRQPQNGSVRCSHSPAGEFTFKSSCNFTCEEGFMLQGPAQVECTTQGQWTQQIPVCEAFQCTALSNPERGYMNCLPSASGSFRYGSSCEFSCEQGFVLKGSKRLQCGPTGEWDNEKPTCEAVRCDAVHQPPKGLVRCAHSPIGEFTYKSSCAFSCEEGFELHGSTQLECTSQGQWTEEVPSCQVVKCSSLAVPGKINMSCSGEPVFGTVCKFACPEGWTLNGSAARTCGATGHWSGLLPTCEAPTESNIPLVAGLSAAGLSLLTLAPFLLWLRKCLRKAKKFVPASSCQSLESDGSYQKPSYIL
Chain of Tumor necrosis factor (Homo sapiens) (P01375 whole entry, looked up): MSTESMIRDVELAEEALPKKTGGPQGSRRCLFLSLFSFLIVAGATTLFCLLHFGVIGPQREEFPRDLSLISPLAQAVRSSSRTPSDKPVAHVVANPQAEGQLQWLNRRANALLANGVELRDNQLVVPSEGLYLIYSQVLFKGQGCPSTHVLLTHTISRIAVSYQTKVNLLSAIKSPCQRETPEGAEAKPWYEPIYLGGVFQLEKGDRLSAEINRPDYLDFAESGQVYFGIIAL

CCCCCCCCOC(=O)CCCCCCCCC(=O)OCCCCCCCC
inactive: [1] | [2] | [3] | [4] | [5] | [6] | [7] | [8] | [9] | [10] | [11] | [12] | [13] | [14] | [15] | [16] | [17] | [18]

CCCCCCC(=O)O
inactive: [1] | [2] | [3] | [4] | [5] | [6] | [7] | [8] | [9] | [10] | [11] | [12] | [13] | [19] | [14] | [15] | [16] | [17] | [18]

COCC(C)O (stereo not given)
inactive: [1] | [2] | [3] | [4] | [5] | [6] | [7] | [8] | [9] | [10] | [11] | [12] | [13] | [14] | [15] | [16] | [17] | [18]
